Luciferase inh: Firefly luciferase inhibition profiling of diverse chemical library using quantitative high-throughput screening. Luciferin 4-monooxygenase (Photinus pyralis), P08659. Potency, µM (series often up to 115 µM), most hits filed as inhibitors. 76,000 tested, 2.5% active. purified P. pyralis luciferase, luminescence, biochemical; active = well fitted curve in the direction sought with a large enough effect; inconclusive = small, poorly fitted or top-dose-only effect, or another doubt; inactive = no such curve, though single readings can be large; an effect the other way counts as inactive or inconclusive; also: nearly all actives have a fitted effect of over 65% in size
Target sequence (P08659 whole entry, looked up): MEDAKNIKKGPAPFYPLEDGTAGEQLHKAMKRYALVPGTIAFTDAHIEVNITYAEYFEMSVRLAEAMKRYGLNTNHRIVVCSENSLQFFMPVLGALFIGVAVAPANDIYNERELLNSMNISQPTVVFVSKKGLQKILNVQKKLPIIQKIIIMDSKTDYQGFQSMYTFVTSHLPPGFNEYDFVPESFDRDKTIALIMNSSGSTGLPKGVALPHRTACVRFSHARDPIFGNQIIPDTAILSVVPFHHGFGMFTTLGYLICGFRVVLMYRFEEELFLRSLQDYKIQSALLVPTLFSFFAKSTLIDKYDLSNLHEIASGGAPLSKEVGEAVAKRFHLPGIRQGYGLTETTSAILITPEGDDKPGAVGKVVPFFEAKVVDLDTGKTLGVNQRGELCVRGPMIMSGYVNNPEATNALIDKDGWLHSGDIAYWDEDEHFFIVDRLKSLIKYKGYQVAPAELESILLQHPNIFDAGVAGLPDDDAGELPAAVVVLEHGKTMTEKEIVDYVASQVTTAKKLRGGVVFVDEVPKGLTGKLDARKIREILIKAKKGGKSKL
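Purified 10nM P. pyralis luciferase with 10uM D-luciferin and 10uM ATP in 50mM Tris acetate pH 7.5, 10mM Mg acetate, 0.01% Tween-20, 0.05% BSA. qHTS titration; luminescence read by CCD imager.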
3T3 cytotox: Cytotoxic Profiling in NIH 3T3 Cell Line of Diverse Libraries Using Quantitative High-Throughput Screening | Potency, µM (highest dose often 96.7 µM), most hits filed as inhibitors | 94,000 tested, 4.3% active | NIH 3T3 viability, CellTiter-Glo ATP luminescence, 48-72 h; active = well fitted curve in the direction sought with a large enough effect; inconclusive = small, poorly fitted or top-dose-only effect, or another doubt; inactive = no such curve, though single readings can be large; an effect the other way counts as inactive or inconclusive; also: nearly all actives have a fitted effect of over 55% in size
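Cytotoxicity was measured by CellTiter-Glo ATP luminescence after 48 or 72 h compound exposure at 37 °C. Mouse NIH 3T3 fibroblasts were seeded at 400 cells/well and dosed by 23 nL pin transfer.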
NPR1 antag: Natriuretic polypeptide receptor (hNpr1) antagonism - Primary qHTS; Potency, µM (titrated, usually from 46.3 µM), most hits filed as inhibitors; Atrial natriuretic peptide receptor 1 (Homo sapiens), P16066; 76,000 tested, 1.6% active; HEK293 hNpr1 GloSensor cGMP, ANP-stimulated luminescence; AID 1347048, 2019; also: nearly all actives have a fitted effect of over 60% in size
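Compound pre-incubated 30 min at room temperature on GloSensor-loaded HEK293 cells stably carrying hNpr1 and the pGS-40F cGMP biosensor. Stimulation uses hNppA at 0.1 nM final; luminescence is taken at baseline and 20 min post-agonist.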
HEK293 tox: Cytotoxic Profiling in HEK 293 Cell Line of Diverse Libraries Using Quantitative High-Throughput Screening; HEK 293 viability, ATP luminescence (CellTiter-Glo), 48-72 h; Potency, µM (titrated, usually from 115 µM), most hits filed as inhibitors; 94,000 tested, 6.6% active; active = well fitted curve in the direction sought with a large enough effect; inconclusive = small, poorly fitted or top-dose-only effect, or another doubt; inactive = no such curve, though single readings can be large; an effect the other way counts as inactive or inconclusive; also: nearly all actives have a fitted effect of over 60% in size
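Cells seeded first (HEK 293, 250 cells/well), then compound added by pintool. Incubation ran 48 or 72 hr at 37 degree Celsius. CellTiter-Glo was added and luminescence imaged after 10 min at room temperature.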
Npr1 antag conf: Natriuretic polypeptide receptor (hNpr1) antagonism - Confirmation; shares compounds with NPR1 antag; HEK293 hNpr1 cGMP GloSensor luminescence, ANP-stimulated; Potency, µM (doses to about 57.6 µM), hits mostly inhibitors; 1,400 tested, 76% active; AID 1347044, 2019; also: nearly all actives have a fitted effect of over 70% in size
Npr2 selectivity: Natriuretic polypeptide receptor (hNpr2) antagonism - Subtype selectivity assay | shares compounds with NPR1 antag | HEK293 hNpr2 GloSensor cGMP luminescence, CNP-stimulated | Potency, µM (series often up to 57.6 µM), hits mostly inhibitors | 1,400 tested, 67% active | AID 1347046, 2019; also: nearly all actives have a fitted effect of over 70% in size
FLuc inh counter: Natriuretic polypeptide receptor (hNpr1) antagonism - Confirmation firefly luciferase (FLuc) inhibition counterscreen | shares compounds with NPR1 antag | purified FLuc enzyme, luminescence, Km substrate | Potency, µM (series often up to 57.6 µM), hits mostly inhibitors | 1,400 tested, 0.7% active | AID 1347047, 2019; active = well fitted curve in the direction sought with a large enough effect; inconclusive = small, poorly fitted or top-dose-only effect, or another doubt; inactive = no such curve, though single readings can be large; an effect the other way counts as inactive or inconclusive
GloSensor cGMP: Natriuretic polypeptide receptor (hNpr1) antagonism - Counterscreen GloSensor control cell line; shares compounds with NPR1 antag; HEK293 GloSensor cGMP, SNP-stimulated, luminescence; Potency, µM (series often up to 57.6 µM), hits mostly inhibitors; 1,400 tested, 69% active; also: nearly all actives have a fitted effect of over 70% in size
Numbers stand for hits; - = inactive; ? = inconclusive; . = not tested or not shown. Compounds with a hit are over-represented: about 11% of the library has one in this group of screens. Unless noted, calls follow the shape of the full dose curve.

SMILES | Luciferase inh | 3T3 cytotox | NPR1 antag | HEK293 tox | Npr1 antag conf | Npr2 selectivity | FLuc inh counter | GloSensor cGMP
COCCNC(=O)Cc1c[nH]c2ncc(-c3cccnc3)cc12 | - | ? | - | - | . | . | . | .
CC1(c2ccccc2)N(Cc2ccccc2C#N)C(=O)OC12CCN(Cc1c[nH]c3ccccc13)CC2 (stereo not drawn) | - | 22.4µM | ? | 14.1µM | 19.3µM | 19.3µM | - | -
COCCN1C(=O)CCC2(C(=O)NCCCc3ccccc3)CCCC=C12 (stereo not drawn) | - | - | - | - | . | . | . | .
COc1ccc(CCC(=O)N2CCC(Cc3nc(-c4ccc(F)cc4)no3)CC2)cc1 | - | ? | 5.62µM | ? | 4.32µM | 10.9µM | - | 10.9µM
COc1cccc(CCC(=O)N2CCC(n3cc(-c4nc(-c5ccccc5)no4)nn3)C2)c1 (stereo not drawn) | ? | ? | 14.1µM | ? | 21.7µM | 24.3µM | - | 21.7µM
N#Cc1cccnc1-c1cccc(C(=O)NCCNC(=O)c2ccccc2Cl)c1 | . | - | . | - | . | . | . | .
CCOC(=O)[C@@H]1[C@@H](OC)C(=O)N(C(C)C)C12CCN(C(=O)c1csc(-c3cccs3)n1)CC2 | . | - | . | ? | . | . | . | .
COc1ccccc1C(=O)N1CCN(C(=O)c2nnn3c2COC(c2ccc(C)cc2)C3)CC1 (stereo not drawn) | - | ? | ? | ? | ? | - | - | ?
COc1ccc(NC(=O)c2ccc3c(c2)N(S(=O)(=O)c2ccccc2)CC3)cc1 | - | - | 10µM | ? | 24.3µM | 24.3µM | - | 21.7µM
Cc1ccccc1C(=O)N1CCC(c2nn(-c3ccccn3)c(=O)[nH]2)CC1 | . | - | . | - | . | . | . | .
Cc1ccc(S(=O)(=O)N2CC(c3noc(-c4cccnc4)n3)C2)cc1Cl | - | - | - | ? | . | . | . | .
Cc1ccc(CN2CCCCCCNC(=O)CC2c2ccccc2)o1 (stereo not drawn) | - | ? | - | ? | . | . | . | .
O=C(Cc1ccsc1)N1CCC(Cc2nc(-c3ccc(F)cc3)no2)CC1 | - | ? | 5.01µM | ? | 4.85µM | 4.85µM | - | 3.85µM
O=C1N(Cc2ccc(F)cc2)C[C@H]2CN(Cc3ccc(C(F)(F)F)cc3)CCN12 | - | ? | 10µM | ? | 11.1µM | 15.7µM | - | 8.86µM
O=C1NCCCCCCN(Cc2cccc(F)c2)[C@H]2C[C@H](C(=O)N3CCc4ccccc4C3)C[C@@H]12 | - | 40µM | 16µM | 25µM | ? | ? | - | -
Cc1ccc(C(=O)N2CCC(Cc3nc(-c4ccccc4)no3)CC2)c(C)c1 | - | ? | 6.3µM | 50µM | 3.9µM | 5.4µM | - | 3.9µM
CCOc1ccccc1CN1C[C@@H](CO)[C@H](C(=O)N(C)C)C1 | - | - | - | ? | . | . | . | .
CCc1ncc2c(=O)n(Cc3ccc(OC)cc3)ccn12 | - | - | 10µM | ? | 12µM | 12µM | - | 8.6µM
O=C(Nc1ccc(Cl)cc1)c1nc2c(o1)CCN(Cc1ccncc1)CC2 | - | ? | 1.3µM | ? | 3.5µM | 3.5µM | - | 3.5µM
O=C(Cc1c[nH]c2ncc(-c3cccc(CO)c3)cc12)NCc1cccnc1 | - | ? | - | - | . | . | . | .

Compound activity from PubChem BioAssay.
